CtBP-E1A inh: qHTS Assay for Inhibitors of the CtBP/E1A Interaction. 340,000 tested, 0.49% active. AID 651724, 2012. CtBP / adenovirus E1A interaction (AlphaScreen). activity change, % (concentration not given with the values). AlphaScreen GST-E1A/His-CtBP binding, 1536-well; active compounds read low; in the data active means activity change below about -65%; inconclusive means mostly about -30% to -63%; further: on the % scale 0 is the no-effect control and ±100 the full control effect
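Homogeneous bead-based format: GST-tagged E1A captured on glutathione donor beads, His-tagged CtBP on nickel acceptor beads; compounds precede bead addition by 2 h at 37 °C.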
CBFb-RUNX1 inh: qHTS Assay for Compounds Blocking the Interaction Between CBF-beta and RUNX1 for the Treatment of Acute Myeloid Leukemia | AlphaScreen CBFb-His/RUNX1-biotin binding, biochemical | Potency, µM (highest dose often 59.8 µM), for inactives: top-dose activity, negative = inhibition, most hits filed as inhibitors | 230,000 tested, under 10 active | AID 1477, 2009; further: % of control where 0% means no effect
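Interaction loss through any mechanism counts as activity. Pre-formed complex of His-CBF-beta and biotin-RUNX1 (30 nM apiece) is incubated with compound 15 min, then with 50 ng nickel and 50 ng streptavidin beads for 90 min before AlphaScreen detection.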
Eya2 inh: qHTS Assay for Inhibitors of the Phosphatase Activity of Eya2; Protein phosphatase EYA2 (Homo sapiens), O00167; recombinant Eya2, OMFP fluorescence dephosphorylation (OMFP is methylfluorescein phosphate); Potency, µM (top dose mostly 76.9 µM), without a hit: at the highest dose activity, negative = inhibition, actives largely listed as inhibitors; 330,000 tested, 0.006% active; further: potency means the concentration at half of the fitted maximal effect; on the % scale 0 is the no-effect control and ±100 the full control effect
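Eya2 (0.2 uM) preincubated 10 min at ambient with compound, then OMFP substrate added at 50 uM; 10 min reaction in 50 mM HEPES pH 7.5, 50 mM NaCl, 5 uM MgCl2, 0.05% BSA, 1 mM DTT. Fluorescence read at Ex 485/Em 525 nm.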
L3MBTL1 inh-1: qHTS Assay for the Inhibitors of L3MBTL1 | Lethal(3)malignant brain tumor-like protein 1 (Homo sapiens), Q9Y468 | AID 485360, 2010 | Potency, µM (doses to about 57.1 µM), for inactives: at the highest dose activity, negative = inhibition, actives largely listed as inhibitors | 230,000 tested, 0.66% active | AlphaScreen L3MBTL1–H3K9me1 peptide binding; further: potency means the concentration at half of the fitted maximal effect; on the % scale 0 is the no-effect control and ±100 the full control effect; nearly all actives have a fitted effect of over 60% in size
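L3MBTL1 50 nM + b-AHA-H3(1-15)K9me1 75 nM, 30 min RT; compound added, 30 min RT; streptavidin donor/Ni-chelate acceptor beads 10 ug/mL each final, 30 min RT dark; AlphaScreen read.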
MBNL1-CUG inh: qHTS Assay for Inhibitors of MBNL1-poly(CUG) RNA binding; TR-FRET MBNL1-His/biotin-(CUG)12 binding, 665/545 ratio; Potency, µM (highest dose often 57.5 µM), without a hit: top-dose activity change, negative = inhibition, hits mostly inhibitors; AID 2675, 2010; 280,000 tested, 0.036% active; active means well fitted inhibition curve with a large enough effect in the signal ratio, with a control signal flat, not every such curve was filed as active; inconclusive means small, poorly fitted or top-dose-only effect, or effect the other way, or a change in a side signal; inactive means no such curve, though single readings can be large or run the other way; the % refers to the signal ratio; further: potency means the concentration at half of the fitted maximal effect; on the % scale 0 is the no-effect control and ±100 the full control effect
Target sequence (Q9NR56 whole entry, looked up): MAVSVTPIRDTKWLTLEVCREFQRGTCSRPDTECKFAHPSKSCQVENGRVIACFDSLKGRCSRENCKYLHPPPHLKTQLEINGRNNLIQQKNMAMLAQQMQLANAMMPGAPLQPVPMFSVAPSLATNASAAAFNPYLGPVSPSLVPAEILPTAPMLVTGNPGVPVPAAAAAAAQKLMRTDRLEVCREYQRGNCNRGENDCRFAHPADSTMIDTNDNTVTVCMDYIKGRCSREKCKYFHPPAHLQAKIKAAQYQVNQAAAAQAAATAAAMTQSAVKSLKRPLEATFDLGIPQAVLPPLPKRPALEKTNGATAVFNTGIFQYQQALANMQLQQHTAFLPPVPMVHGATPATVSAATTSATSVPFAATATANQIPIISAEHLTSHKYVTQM
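Ratiometric TR-FRET (665 over 545 nm, excitation 340 nm) tracks disruption of MBNL1-His/biotin-(CUG)12 complex after 60 min at room temperature, with compounds at 92 nM to 58 uM final.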
Six1-Eya2 blk: qHTS Assay for Inhibitors of the Six1/Eya2 Interaction | Homeobox protein SIX1 (Homo sapiens) + Protein phosphatase EYA2 (Homo sapiens), … | AlphaScreen GST-Six1/His-Eya2 binding, biochemical; active compounds read low | activity change, % (concentration not given with the values) | 360,000 tested, 0.56% active; in the data active means activity change below about -65%; inconclusive means mostly about -30% to -63%; further: on the % scale 0 is the no-effect control and ±100 the full control effect
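Six1/Eya2 binding was read as AlphaScreen signal after compounds were pinned into GST-Six1 plus His-tagged Eya2 (5X stock 250/500 nM) in pH 8.0 Tris/NaCl/TCEP buffer, beads added, then incubated 1 h, 37 C, dark.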
L3MBTL1 inh-2: qHTS Assay for the Inhibitors of L3MBTL1: Hit Validation | AID 540279, 2011 | Potency, µM, hits mostly inhibitors | 500 tested, 91% active | shares compounds with L3MBTL1 inh-1 | L3MBTL1 methyl-lysine binding inhibition, biochemical qHTS; further: potency means the concentration at half of the fitted maximal effect; nearly all actives have a fitted effect of over 70% in size
L3MBTL1 ctr: qHTS Assay for the Inhibitors of L3MBTL1: Hit Validationin AlphaScreen Counterscreen. shares compounds with L3MBTL1 inh-1. AlphaScreen counterscreen, signal inhibition. Potency, µM (highest dose often 57.1 µM), without a hit: top-dose activity change, negative = inhibition, hits mostly inhibitors. 500 tested, under 10 active; further: potency means the concentration at half of the fitted maximal effect; 0% is about no effect
Starred values were filed as active, the others as inactive; u = inconclusive; x = not tested or not shown; [ ] = remark or other dose. The list is not random: actives were taken first. Their share in the collection is about 0.89%. Unless noted, the call rests on the fitted dose curve; in most records, active means well fitted curve in the direction sought with a large enough effect; inconclusive means small, poorly fitted or top-dose-only effect, or another doubt; inactive means no such curve, though single readings can be large; an effect the other way counts as inactive or inconclusive.

SMILES | CtBP-E1A inh | CBFb-RUNX1 inh | Eya2 inh | L3MBTL1 inh-1 | MBNL1-CUG inh | Six1-Eya2 blk | L3MBTL1 inh-2 | L3MBTL1 ctr
CC(CNc1ccccc1O)C(=O)O (stereo not drawn) | 0.6 | u | 1.2% | 28.2µM* | x | -28.3 | 10.6* | 0.2%
O=C(COC(=O)C1CCN(S(=O)(=O)c2cccs2)CC1)c1cc2ccccc2o1 | -5.0 | -12.2% | 1.6% | 31.6µM* | 33.5% | -6.3 | u | -1.3%
COc1cc2c(cc1OC)-c1cc(Nc3ccc(C)cc3)nc(=O)n1CC2 | x | x | 0.4% | x | 1.2% | u | x | x
OC(c1ccccn1)(c1ccccn1)c1ccccn1 | -2.3 | -13.1% | 10.9% | 15.8µM* | u | -85.1* | 21.2* | -4.6%
O=C(Nc1cccc(S(=O)(=O)NC2=NCCCCC2)c1)c1cc(-c2ccco2)nc2ccccc12 | -1.5 | x | 15.5% | 35.5µM* | x | -26.0 | 2.99* | 2.6%
C[C@H]1[C@H]2CC[C@H]3[C@@H]4CC=C5C[C@@H](N(C)C)CC[C@]5(C)[C@H]4CC[C@]23CN1C | x | 3.6% | x | x | x | x | x | x
O=C(Nc1ccc(Cl)cc1)Nc1ccc(Cl)c(Cl)c1 | 8.2 | x | -13.9% | 15.1% | x | 9.3 | x | x
CC(=O)c1sc2nc(C)cc(C)c2c1N | 23.0 | 18.0% | 11.8% | -6.0% | u | 7.9 | x | x
Oc1ccccc1N=Cc1c(O)ccc2ccccc12 | -13.4 | -21.9% | u | 28.2µM* | u | -14.0 | 5.97* | 12.4%
CCOc1cccc(CNc2ccc(O)cc2)c1OCc1ccc(Cl)cc1Cl | -26.4 | -17.7% | -5.7% | u | u | 18.0 | x | x
Cc1cccc(NC(=O)/C(=C\c2ccc([N+](=O)[O-])o2)NC(=O)c2ccc(Cl)cc2)c1 | -10.8 | -3.8% | -2.9% | 28.2µM* | 35.4% | -20.8 | 13.4* | 1.4%
CC1=C2C3OC(=O)C(C)C3CCC2(C)C=CC1=NO (stereo not drawn) | 3.8 | x | x | x | x | 2.8 | x | x
C#CCN1C(=O)S/C(=C/C=C/c2ccc(N(C)C)cc2)C1=O | -29.7 | u | 11.7% | u | x | -19.7 | x | x
C=C(C(C)=O)C(O)c1cccc(Br)c1 (stereo not drawn) | x | 10.2% | x | x | x | x | x | x
O=c1cc(OCc2ccccc2)cc[nH]1 | 2.5 | x | -1.9% | 28.2µM* | x | 4.1 | 5.97* | -20.5%
CC(=O)c1ccc(S(=O)(=O)NCCC(=O)OCC(=O)N(Cc2ccccc2)C(C)(C)C)cc1 | -16.9 | x | 5.0% | -1.1% | x | 8.6 | x | x
O=C(N/N=C/c1ccccc1C(=O)O)c1ccncc1 | -0.3 | x | -0.7% | 1.5% | -0.7% | 6.0 | x | x
Oc1[nH]c2ccccc2c1N=NC(=S)N1CCOCC1 | -65.8* | x | -26.0% | 28.2µM* | x | -91.7* | 21.2* | u
CCOC(=O)C1CCN(Cc2ccccc2C(F)(F)F)CC1 | 10.2 | 14.6% | -10.1% | 13.3% | -13.4% | 11.8 | x | x
CC(C)Nc1ccc(Nc2ccnc3cc4ccccc4cc23)cc1 | -80.9* | u | -0.8% | 14.1µM* | x | -69.6* | 21.2* | 1.4%
O=C(CSc1nnc(COc2ccccc2)o1)Nc1ccc(F)cc1 | -5.6 | x | 20.5% | x | -8.2% | 1.7 | x | x
Cn1cnc(S(=O)(=O)N2CCCCC2c2cc(C(=O)Nc3cccc(C#N)c3)no2)c1 (stereo not drawn) | -7.6 | x | x | x | x | -13.5 | x | x
O=C(Nc1ccccc1)c1nc2ccccc2s1 | 25.8 | 15.8% | -6.1% | 24.3% | 11.2% | 13.6 | x | x
CN(CC1CCOCC1)C(=O)CC1C(=O)NCCN1Cc1cccc(C(F)(F)F)c1 (stereo not drawn) | 0.1 | x | 3.5% | x | 2.0% | 1.1 | x | x
Cc1ccnc(NS(=O)(=O)c2ccc(NC(=O)Cc3cccs3)cc2)n1 | 3.7 | -7.2% | -21.9% | 31.6µM* | -3.1% | -25.2 | 2.67* | -0.8%
SMILES | CtBP-E1A inh | CBFb-RUNX1 inh | Eya2 inh | L3MBTL1 inh-1 | MBNL1-CUG inh | Six1-Eya2 blk | L3MBTL1 inh-2 | L3MBTL1 ctr
CC(C)C1Nc2ccc(C(=O)O)cc2C2C=CCC21 (stereo not drawn) | -10.7 | 2.4% | 6.9% | 4.47µM* | u | u | 2.99* | -20.0%
Cc1ccnc2nc(C(=O)Nc3nc(-c4ccccn4)cs3)nn12 | -84.7* | x | 1.2% | 14.1µM* | 9.4% | -91.6* | 4.23* | u
Cc1sc(NC(=O)c2sc3nc4c(C)cccc4cc3c2N)c(C#N)c1C | -24.5 | -3.4% | 18.9% | 17.8µM* | -2.0% | -9.4 | 6.7* | -2.1%
Cc1[nH]ccc(=O)c1OCc1ccccc1 | 3.5 | 5.1% | 0.8% | -2.0% | -4.6% | -1.7 | x | x
COc1ccc(C(N)c2nccc3cc(OC)c(OC)cc23)cc1OC (stereo not drawn) | u | x | 10.0% | 28.2µM* | u | -75.5* | 11.9* | u
Cc1ccc(-c2cc(-c3ccco3)c(C#N)c(=O)[nH]2)cc1 | 12.8 | u | -1.8% | 28.2µM* | u | -2.2 | 21.2* | -1.2%
Cc1ccc(C(C)C)cc1OCCCCN1CCCC1 | 1.5 | 2.6% | -12.9% | 28.2µM* | x | 0.1 | 18.9* | 6.1%
Cn1c(N)c(C(=O)CSc2ncn[nH]2)c(=O)n(C)c1=O | -18.9 | 6.2% | -0.3% | 6.7% | x | -18.8 | x | x
N#CCCN(/N=C/c1cccnc1)C1=NS(=O)(=O)c2ccccc21 | -24.0 | 5.5% | 18.0% | -2.2% | 2.6% | -18.2 | x | x
CCN(CC)Cc1c(O)c(Cl)cc2c(C)cc(=O)oc12 | 7.3 | u | -12.9% | 22.4µM* | 37.5% | 1.5 | 15* | 3.5%

Screening data deposited in PubChem BioAssay by National Center for Advancing Translational Sciences (NCATS).
